Laboratory results: PubChem BioAssay (NCI)
“And” between values parts separate entries of the source, which are not always exact repeats. Equal entries are not always repeated. Compounds without any hit were thinned out: in the full panel of roughly 83,000, 20% have a hit.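 Note: values are percent growth. 100 is the growth of untreated cells, values between 100 and 0 indicate rising inhibition; between -100 and 0 indicates cell death.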 The source made the active and inactive calls. How the source made its calls: active means growth percent below 10; inactive means the rest.

Test system: MDA-MB-468 breast
Assay: NCI-60 one-dose screen, 48 h (100 = growth as untreated, 0 = no growth, -100 = all killed)
Conditions: 10 µM unless noted

SMILES | growth
Cc1ccc(N2CCN(C(C)C(N)=O)CC2)cc1 (centres undefined) | 109% (inactive)
COc1ccc(C(=O)/C=C/C23c4ccccc4C(c4ccccc42)C2C(=O)NC(=O)C23)cc1 (centres undefined) | 98.7% (inactive)
N#C/C(=C\c1ccc([N+](=O)[O-])cc1)n1nnc2cc(F)c(F)cc21 | -40% (active)
O=C1/C(=C/c2ccc(F)cc2)CN(Cc2cn(CCNc3ccnc4cc(Cl)ccc34)nn2)C/C1=C\c1ccc(F)cc1 | -64.2% (active)
Oc1ccccc1/C=N\NC(=S)N/N=C/c1ccccc1O | 32.2% (inactive) and 11.3% (inactive)
Cc1cccc(C(=O)O)n1 | 111% (inactive)
CC(=O)c1ccc(-n2c(-c3cc(-c4ccsc4)n[nH]3)n[nH]c2=S)cc1 | 97.3% (inactive)
CCOC(=O)c1ccc2c(c1)c1c(C)c3ccncc3c(C)c1n2C | 5.19% (active)
COc1cc(Nc2cc(C)nc(N3CCN(c4ccnc5cc(Cl)ccc45)CC3)n2)cc(OC)c1 | 11.2% (inactive)
CN1CCC(CNc2ccc3ncc(-c4cccc(OC(F)(F)F)c4)n3n2)CC1 | -84.8% (active)
O=C1c2ccccc2C(=O)c2c(NCCNCCO)ccc(NCCNCCO)c21 | -71.9% (active) and -54.1% (active) and -20.9% (active)
O=C(COc1ccc(C2SCC(=O)N2c2ccccc2)cc1)c1ccccc1 (centres undefined) | 85.3% (inactive)
O=C1C(=O)c2cccnc2-c2ncccc21 | -91% (active)
CCCC(=O)OCC1OC(n2cnc3c(=S)nc[nH]c32)C(OC(=O)CCC)C1OC(=O)CCC (centres undefined) | 70.8% (inactive)
